This is part of a sample that, as a whole, favours compounds with a hit. Of some 83,000 tested, about 20% had one in any assay.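 For each line, cells grew in 96-well plates with the test compound present at a single concentration for 48 hours.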 Unmarked numbers belong to inactive results. Active and inactive are the calls of the source. Rule for the calls: active = growth percent below 10; inactive = the rest.

Experimental findings from PubChem BioAssay (NCI) are described below.

Among the test systems are RPMI-8226 leukemia; OVCAR-8 ovarian; OVCAR-5 ovarian; OVCAR-4 ovarian; SK-OV-3 ovarian; OVCAR-3 ovarian; HS 578T breast; NCI/ADR-RES ovarian; IGROV1 ovarian.
What all share (assay): NCI-60 one-dose screen, 48 h (100 = growth as untreated, 0 = no growth, -100 = all killed)
Holding throughout (conditions): 10 µM unless noted

For the molecule `Cc1ccc2c(c1)C(C)Cc1c(N(C)C)ncnc1N2C` (stereo unspecified), the growth in the experiment with RPMI-8226 leukemia is 32.4%; in the experiment on OVCAR-8 ovarian, 51%; in the experiment with OVCAR-5 ovarian, 83.9%; with OVCAR-4 ovarian, 61.1%; in the experiment with SK-OV-3 ovarian, 35.1%; in the experiment on OVCAR-3 ovarian, 14%. The growth in the experiment with HS 578T breast was 6.88% (active); in the experiment with NCI/ADR-RES ovarian it was 28.5%.
Consider `Cn1c(=O)c2c(nc3n2CCN(CCc2ccc(OCCN4CCOCC4)cc2)C3)n(C)c1=O`, for which the growth in the experiment with RPMI-8226 leukemia is 100%; in the experiment on OVCAR-8 ovarian it was 109%; with OVCAR-5 ovarian, 103%; with OVCAR-4 ovarian it was 95.5%; in the experiment on SK-OV-3 ovarian it was 118%; in the experiment with OVCAR-3 ovarian, 110%. The growth in the experiment with HS 578T breast is 106%; in the experiment with NCI/ADR-RES ovarian it was 112%.
Turning to `CC(=O)OC[Si](C)(C)c1ccccc1`, the growth in the experiment on RPMI-8226 leukemia is 110%; in the experiment with OVCAR-8 ovarian, 101%; with OVCAR-5 ovarian, 108%; with OVCAR-4 ovarian, 103%; in the experiment on IGROV1 ovarian, 114%; in the experiment with OVCAR-3 ovarian, 112%. The values for the growth in the experiment with HS 578T breast and in the experiment on NCI/ADR-RES ovarian were 103% and 112%, respectively.
As to `COc1ccc(-c2cn[nH]c2-c2cc(OC)c3c(c2)OCCO3)cc1`, the growth in the experiment with OVCAR-8 ovarian was 26.1%; in the experiment on OVCAR-5 ovarian, 48.1%; in the experiment on OVCAR-4 ovarian it was 73.7%; with SK-OV-3 ovarian, 15.9%; in the experiment with IGROV1 ovarian, 50.2%; with OVCAR-3 ovarian it was -36.6% (active). Moreover, the growth was 3.05% (active) in the experiment with HS 578T breast and 9.78% (active) in the experiment with NCI/ADR-RES ovarian.
Take `CCOC(=O)c1cc(/C(=N\O)c2cc(OC)c(OC)c(OC)c2)n2cc(C)cc(C)c12`: the growth with RPMI-8226 leukemia was 17.6%; in the experiment with OVCAR-8 ovarian, 41.8%; in the experiment with OVCAR-5 ovarian, 64.3%; in the experiment with OVCAR-4 ovarian it was 20.7%; in the experiment on IGROV1 ovarian, 57.5%; in the experiment on OVCAR-3 ovarian it was -8.99% (active). For the same molecule, the growth in the experiment on HS 578T breast is 11.4%; in the experiment with NCI/ADR-RES ovarian, 22.6%.
In the case of `NC(=O)NNC(=O)c1ccccc1`, the growth in the experiment with RPMI-8226 leukemia is 103%; in the experiment on OVCAR-8 ovarian, 110%; in the experiment with OVCAR-5 ovarian, 109%; in the experiment with OVCAR-4 ovarian, 108%; with SK-OV-3 ovarian it was 123%; in the experiment with OVCAR-3 ovarian, 111%. For the same molecule, the growth in the experiment on HS 578T breast is 108%; with NCI/ADR-RES ovarian it was 103%.
Take `O=C(C[N+](=O)[O-])c1ccc(Cl)cc1`: the growth is 100% with RPMI-8226 leukemia; 116% in the experiment with OVCAR-8 ovarian; 110% with OVCAR-5 ovarian; 111% in the experiment with OVCAR-4 ovarian; 113% in the experiment on SK-OV-3 ovarian; 113% in the experiment with OVCAR-3 ovarian. Moreover, the growth in the experiment with HS 578T breast is 100%; with NCI/ADR-RES ovarian, 109%.
Consider `CC(C(=O)n1cc(-c2ccccc2)c(-c2ccccc2)c1)c1ccccc1` (stereo unspecified), for which the growth in the experiment with RPMI-8226 leukemia is 98.2%; in the experiment with OVCAR-8 ovarian, 99.2%; in the experiment with OVCAR-5 ovarian it was 106%; in the experiment on OVCAR-4 ovarian it was 107%; in the experiment with SK-OV-3 ovarian, 105%; with OVCAR-3 ovarian, 118%. In addition, the growth in the experiment with HS 578T breast was 115%; in the experiment on NCI/ADR-RES ovarian, 106%.
Take `O=C1CCC(=O)N1Cc1ccccc1`: the growth with RPMI-8226 leukemia was 109%; with OVCAR-8 ovarian, 108%; in the experiment with OVCAR-5 ovarian, 97.7%; in the experiment on OVCAR-4 ovarian, 96.9%; in the experiment with SK-OV-3 ovarian, 113%; in the experiment on OVCAR-3 ovarian it was 102%. In the experiment on NCI/ADR-RES ovarian, the growth was 89.8%.
As for `CCc1c(C(=O)Nc2ccc3ccccc3c2)[nH]c(C)c1C(C)=O`, the growth with RPMI-8226 leukemia is 75.8%; in the experiment with OVCAR-8 ovarian, 104%; in the experiment with OVCAR-5 ovarian, 101%; in the experiment with OVCAR-4 ovarian, 76.7%; in the experiment on IGROV1 ovarian, 108%; in the experiment on OVCAR-3 ovarian it was 103%. Besides, the growth in the experiment with HS 578T breast is 98.5%; in the experiment with NCI/ADR-RES ovarian, 94.8%.
For `Cc1cc(C(=O)O)c(N)c(C)n1`, the growth with OVCAR-8 ovarian was 112%; in the experiment with OVCAR-5 ovarian it was 111%; in the experiment with OVCAR-4 ovarian, 102%; with SK-OV-3 ovarian, 129%; in the experiment with OVCAR-3 ovarian, 110%; in the experiment on HS 578T breast, 101%. Besides, the growth in the experiment on NCI/ADR-RES ovarian was 108%.
Turning to `Cc1ccc(Nc2ncnc3c2sc2ncccc23)cc1`, the growth with RPMI-8226 leukemia was 105%; in the experiment with OVCAR-8 ovarian, 98.1%; with OVCAR-5 ovarian, 101%; in the experiment with OVCAR-4 ovarian it was 109%; in the experiment with IGROV1 ovarian, 105%; with OVCAR-3 ovarian it was 109%. Further, the growth is 102% with HS 578T breast and 98.8% in the experiment with NCI/ADR-RES ovarian.
With `CC(Br)C(O)c1cc2c(cc1Br)OCO2` (stereo unspecified), the growth with RPMI-8226 leukemia was 101%; in the experiment on OVCAR-8 ovarian, 109%; with OVCAR-5 ovarian, 108%; with OVCAR-4 ovarian, 105%; in the experiment on SK-OV-3 ovarian it was 118%; in the experiment with OVCAR-3 ovarian, 109%. Besides, the results for the growth in the experiment with HS 578T breast and in the experiment with NCI/ADR-RES ovarian were 103% and 105%, respectively.
Consider `COc1ccc(Cl)cc1NC(N)=S`, for which the growth in the experiment with RPMI-8226 leukemia was 100%; with OVCAR-8 ovarian, 108%; with OVCAR-5 ovarian, 113%; in the experiment on OVCAR-4 ovarian, 94.8%; in the experiment on SK-OV-3 ovarian it was 118%; with OVCAR-3 ovarian, 108%. Moreover, the growth in the experiment on HS 578T breast is 104%; in the experiment with NCI/ADR-RES ovarian it was 105%.
As for `COc1cc2nc(Cl)nc(NCCO)c2cc1OC`, the growth is 98.3% in the experiment on RPMI-8226 leukemia; 98.3% with OVCAR-8 ovarian; 100% in the experiment on OVCAR-5 ovarian; 102% in the experiment with OVCAR-4 ovarian; 119% in the experiment on SK-OV-3 ovarian; 108% in the experiment on IGROV1 ovarian. Further, the growth in the experiment on OVCAR-3 ovarian was 111%; in the experiment on NCI/ADR-RES ovarian it was 112%.
As for `NC(=O)c1ccc2c(c1)OCO2`, the growth in the experiment with RPMI-8226 leukemia was 106%; with OVCAR-8 ovarian it was 108%; with OVCAR-5 ovarian it was 113%; with OVCAR-4 ovarian it was 103%; in the experiment on SK-OV-3 ovarian it was 130%; in the experiment with OVCAR-3 ovarian, 107%. Further, the growth in the experiment on HS 578T breast is 98.7%; in the experiment with NCI/ADR-RES ovarian it was 97%.
